The other results are listed elsewhere or left out. The true hit rate is not given.
Target: furin, P09958
Experiment: furin cleavage Z-score vs untreated control; higher = more cleavage, active = 3.5 or more, inactive = 1 or less, 8 variable residues between constant flanks
Description: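 Multiplexed peptide-cDNA fusion cleavage assay. 8-mer variable peptides flanked by constant Cys-Ala (N-term) and Ala-Gly-Asn-Ala-Ser-Ala-Ser-Ala (C-term) and conjugated to a cDNA oligonucleotide were bead-immobilised via the N-terminus. They were treated with purified furin at a 1:10 enzyme:substrate ratio in 50 mM HEPES pH 7.5, 1 mM CaCl2, 100 mM NaCl for 7.5, 15 or 30 min. Released cDNA was counted by next-generation sequencing, and log counts versus no-furin controls were lowess-adjusted and converted to robust Z-scores.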

Chain of furin, P09958 (P09958 whole entry): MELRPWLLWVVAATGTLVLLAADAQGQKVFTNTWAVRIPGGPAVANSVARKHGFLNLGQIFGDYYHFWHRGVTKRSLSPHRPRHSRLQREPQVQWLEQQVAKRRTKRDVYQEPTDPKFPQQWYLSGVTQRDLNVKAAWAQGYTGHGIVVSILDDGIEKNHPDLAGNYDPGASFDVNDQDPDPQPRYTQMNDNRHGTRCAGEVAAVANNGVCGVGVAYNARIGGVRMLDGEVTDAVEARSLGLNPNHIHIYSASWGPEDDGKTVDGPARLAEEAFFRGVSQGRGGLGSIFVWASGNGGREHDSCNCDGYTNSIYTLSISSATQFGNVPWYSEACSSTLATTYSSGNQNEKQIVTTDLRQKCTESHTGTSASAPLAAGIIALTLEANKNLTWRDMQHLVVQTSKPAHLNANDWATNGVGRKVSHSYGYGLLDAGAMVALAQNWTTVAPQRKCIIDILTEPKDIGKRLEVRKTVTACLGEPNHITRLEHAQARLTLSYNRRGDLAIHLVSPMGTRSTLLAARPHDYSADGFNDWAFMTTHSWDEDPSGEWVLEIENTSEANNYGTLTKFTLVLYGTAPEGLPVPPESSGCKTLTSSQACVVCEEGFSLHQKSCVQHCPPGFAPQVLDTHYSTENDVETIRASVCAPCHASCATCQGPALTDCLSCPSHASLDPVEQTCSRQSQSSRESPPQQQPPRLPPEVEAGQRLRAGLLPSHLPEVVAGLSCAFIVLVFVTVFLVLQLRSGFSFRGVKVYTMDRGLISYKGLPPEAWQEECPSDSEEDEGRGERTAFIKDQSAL

Sequence | furin cleavage Z-score (7.5 min) | furin cleavage Z-score (15 min) | furin cleavage Z-score (30 min)
CADGPDGPEEAGNASASA [CS6] | -0.625 (inactive) | -0.697 (inactive) | 0.000165 (inactive)
CAVSVIPTSGAGNASASA [HC872] | -1.15 (inactive) | -1.43 (inactive) | -0.759 (inactive)
CALALLSCLTAGNASASA [HC250] | 0.23 (inactive) | 0.192 (inactive) | 0.0802 (inactive)
CADAARVARFAGNASASA [FS-220] | 1.88 | 3.12 | 3.56 (active)
CASCQRRTRFAGNASASA [FS-379] | -0.682 (inactive) | 1.81 | 2.4
CADAAARVTAAGNASASA [HC1130] | -0.857 (inactive) | -0.374 (inactive) | -0.0041 (inactive)
CAAGHAVGIFAGNASASA [HC747] | 0.991 (inactive) | -0.922 (inactive) | -0.149 (inactive)
CAASIRHARFAGNASASA [FS-580] | 4.24 (active) | 6.42 (active) | 7.16 (active)
CAASHRSTRFAGNASASA [FS-1309] | 0.749 (inactive) | 3.07 | 5.05 (active)
CAASPRVARFAGNASASA [FS-1586] | 7.18 (active) | 7.05 (active) | 9.24 (active)
CAEVTCHRPSAGNASASA [HC2358] | 0.503 (inactive) | 1.09 | -0.419 (inactive)
CASTPCSCHLAGNASASA [HC2540] | -2.32 (inactive) | -0.121 (inactive) | -0.978 (inactive)
CAVVCCSMPYAGNASASA [HC2079] | 1.07 | 1.5 | 0.76 (inactive)
CAMEECSQHRAGNASASA [HC1773] | 0.467 (inactive) | 0.921 (inactive) | 2.83
CAAQQTRGLLAGNASASA [HC677] | -1.39 (inactive) | -0.431 (inactive) | 0.105 (inactive)
CAPRARAARRAGNASASA [FS-1550] | 4.8 (active) | 6.53 (active) | 7.08 (active)
CARRARASDRAGNASASA [FS-2176] | 3.3 | 2.19 | 4.92 (active)
CARRARQARRAGNASASA [FS-1071] | -0.692 (inactive) | 0.798 (inactive) | 2.53
CAIKARAACRAGNASASA [HC1519] | 0.264 (inactive) | -0.0832 (inactive) | 0.862 (inactive)
CASLRAFTEAAGNASASA [HC1538] | -0.614 (inactive) | -1.13 (inactive) | 0.282 (inactive)
CAYLARNARIAGNASASA [FS-319] | -0.614 (inactive) | -1.5 (inactive) | 0.218 (inactive)
CANKNRLRRIAGNASASA [FS-696] | 2.17 | 3.21 | 3.66 (active)
CATLGRHRRIAGNASASA [FS-305] | 0.637 (inactive) | 4.75 (active) | 4.61 (active)
CAGLSRHRRIAGNASASA [FS-1329] | 4.21 (active) | 4.36 (active) | 4.6 (active)
CAVGSKQRRIAGNASASA [FS-631] | -0.93 (inactive) | -0.511 (inactive) | -0.419 (inactive)
CASLVRNRRIAGNASASA [FS-626] | 3.81 (active) | 7.06 (active) | 7.84 (active)
CAEINRPRRIAGNASASA [FS-156] | 0.686 (inactive) | -0.166 (inactive) | 0.217 (inactive)
CALYNRTRRIAGNASASA [FS-61] | -0.475 (inactive) | 0.0321 (inactive) | 0.723 (inactive)

Source: the supplement of paper PMC3545927
